Measurements reported in PubChem BioAssay (Tox21).
Inconclusive results are not listed. Activity calls are given as the source filed them. Calls come from the whole dose curve; as a rule, active = well fitted curve in the direction sought with a large enough effect in the repeat runs; inconclusive = weak or mixed curves; inactive = no such curve, though single readings can be large; an effect the other way counts as inactive or inconclusive.

Tests used:
[1] = qHTS RealTime-Glo MT Cell Viability Assay in HEK293 cells - 0 hour (AID 1224880); note: nearly all actives have a fitted effect of over 45% in size
Procedure, shortened: (§1)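 Real-time viability in HEK293: signal arises when living cells convert a prosubstrate for NanoLuc in the medium, so luminescence tracks viable cell number. Compound (23 nL, DMSO) added 5 h post-seeding; kinetic reads at 0–40 h, 37 C.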

[2] = A CellTox Green Cytotoxicity Assay to monitor cytotoxicity in HEK293 cells - 32 hour (AID 1224881); note: nearly all actives have a fitted effect of over 40% in size
Procedure, shortened: (§2)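 Cells (HEK293, 600/well) and dye reagent are dispensed together. After 5 h at 37 C, 23 nL compound is pinned in. Plates stay at 37 C for 40 h with fluorescence read at 0h, 8h, 16h, 24h, 32h and 40h.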

[3] = A CellTox Green Cytotoxicity Assay to monitor cytotoxicity in HepG2 cells - 32 hour (AID 1224883); note: nearly all actives have a fitted effect of over 50% in size
Procedure, shortened: (§3)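 Cells and non-lytic dye reagent are dispensed together (600 HepG2 cells/well) and incubated 5 h before DMSO compound transfer. Kinetic fluorescence is then recorded in the same wells during 40 h at 37 C.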

[4] = A CellTox Green Cytotoxicity Assay to monitor cytotoxicity in HEK293 cells - 8 hour (AID 1224884); note: nearly all actives have a fitted effect of over 35% in size
Procedure, shortened: as §2

[5] = qHTS RealTime-Glo MT Cell Viability Assay in HepG2 cells - 16 hour (AID 1224885); note: nearly all actives have a fitted effect of over 50% in size
Procedure, shortened: (§4)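 HepG2 suspension premixed with RealTime-Glo reagents is plated at 600 cells per well and left 5 h at 37 C/5% CO2. Compounds in DMSO then go in, and bioluminescence reflecting viable cell number is recorded over 40 h.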

[6] = qHTS RealTime-Glo MT Cell Viability Assay in HEK293 cells - 24 hour (AID 1224886); note: nearly all actives have a fitted effect of over 50% in size
Procedure, shortened: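 Reads taken at 0, 8, 16, 24, 32 and 40 h from the same wells. HEK293 cells (600/well) carried RealTime-Glo reagents from seeding, with compound added after a 5 h settle at 37 C.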

[7] = qHTS RealTime-Glo MT Cell Viability Assay in HEK293 cells - 8 hour (AID 1224887); note: nearly all actives have a fitted effect of over 50% in size
Procedure, shortened: as §1

[8] = A CellTox Green Cytotoxicity Assay to monitor cytotoxicity in HEK293 cells - 16 hour (AID 1224888); note: nearly all actives have a fitted effect of over 35% in size
Procedure, shortened: as §2

[9] = qHTS RealTime-Glo MT Cell Viability Assay in HepG2 cells - 0 hour (AID 1224889); note: nearly all actives have a fitted effect of over 50% in size
Procedure, shortened: as §4

[10] = A CellTox Green Cytotoxicity Assay to monitor cytotoxicity in HepG2 cells - 0 hour (AID 1224882); note: nearly all actives have a fitted effect of over 35% in size
Procedure, shortened: as §3

Measured: Potency
Potency is the fitted concentration of half-maximal effect.

CCOc1ccc(Cc2nccc3cc(OCC)c(OCC)cc23)cc1OCC
active: [3] 5.35 µM | [5] 19 µM | [6] 7.56 µM | [7] 10.7 µM
not listed: [10]
inactive: all other assays above

OC[C@H]1O[C@@H](n2cnc3c(=S)nc[nH]c32)[C@H](O)[C@@H]1O
not listed: [6] | [8] | [10]
inactive: all other assays above

O=C1NC(=O)c2cc([N+](=O)[O-])ccc21
not listed: [6] | [8] | [10]
inactive: all other assays above

CCOc1cccc(-n2cc(C(=O)N3CCN(c4cc(C(=O)O)c5ccccc5c4)CC3)nc2-c2ccc(C)cc2)c1
not listed: [1] | [3] | [7]
inactive: all other assays above

C=C(C)[C@@H]1CCC2=CCC[C@@H](C)[C@]2(C)C1
inactive: [2] | [10] | [5] | [6] | [7] | [8]

CC1=C(CC=O)C(C)(C)CCC1
not listed: [1]
inactive: all other assays above

CC(C)c1nc(CN(C)C(=O)N[C@H](C(=O)N[C@@H](Cc2ccccc2)C[C@H](O)[C@H](Cc2ccccc2)NC(=O)OCc2cncs2)C(C)C)cs1
active: [6] 21.3 µM
inactive: [1] | [10] | [4] | [5] | [8]

O=c1cc(-c2ccccc2)oc2ccc3ccccc3c12
active: [3] 21.9 µM
inactive: [1] | [10] | [5] | [7] | [9]

O=[N+]([O-])c1cc(C2CCCCC2)c(O)c([N+](=O)[O-])c1
active: [6] 13.8 µM | [9] 38.8 µM
inactive: [2] | [10] | [4]

Oc1cc2c(cc1O)[C@H]1c3ccc(O)c(O)c3OC[C@@]1(O)C2
inactive: [1] | [10] | [6] | [9]
active: [5] 44.2 µM | [7] 22.2 µM | [8] 49.6 µM

c1cc(N(CC2CO2)CC2CO2)ccc1Cc1ccc(N(CC2CO2)CC2CO2)cc1 (stereo not drawn)
inactive: [1] | [10] | [4] | [8] | [9]
active: [6] 43.6 µM

C=Cc1ccc(S(=O)(=O)O)cc1
active: [10] 49 µM | [3] 54.9 µM
inactive: [1] | [5] | [6] | [7] | [9]

CN1C[C@H](C(=O)N[C@]2(C)O[C@@]3(O)[C@@H]4CCCN4C(=O)[C@H](Cc4ccccc4)N3C2=O)C[C@@H]2c3cccc4[nH]cc(c34)C[C@H]21
active: [6] 21.3 µM | [7] 23.9 µM
inactive: [1] | [10] | [4] | [9]

CCOC(=O)c1ccccc1C(=C1C=C(Br)C(=O)C(Br)=C1)c1cc(Br)c(O)c(Br)c1
not listed: [1] | [6] | [9]
inactive: all other assays above

CN(C)CCC=C1c2ccccc2C=Cc2ccccc21
active: [3] 23.9 µM
not listed: [1] | [9]
inactive: all other assays above

CC1(C)O[C@@H]2C[C@H]3[C@@H]4C[C@H](F)C5=CC(=O)C=C[C@]5(C)[C@H]4[C@@H](O)C[C@]3(C)[C@]2(C(=O)CO)O1
not listed: [1] | [9] | [10]
inactive: all other assays above

CC(=O)OCCN(CCOC(C)=O)c1ccc(N=Nc2ccc([N+](=O)[O-])cc2C#N)cc1
not listed: [1] | [6] | [7]
inactive: all other assays above

CC(=O)Nc1ccc(C)cc1C
inactive: [1] | [10] | [4] | [5] | [7] | [8]

CCCCCCCCC(CCCCCC)C(=O)O (stereo not drawn)
active: [3] 61.6 µM
not listed: [1]
inactive: all other assays above

COc1ncnc(NS(=O)(=O)c2ccc(N)cc2)c1OC
inactive: [2] | [4] | [5] | [8] | [9]

C[C@@H]1CC(=O)NN=C1c1ccc(NN=C(C#N)C#N)cc1
inactive: [2] | [10] | [4] | [6] | [7] | [8]

CCCCCCCCCCCCCCN(CCO)CCO
active: [2] 38.9 µM | [3] 19.5 µM | [4] 54.9 µM | [5] 43.6 µM
inactive: [10]

CCCC(C(=O)OCCN(CC)CC)(c1ccccc1)c1ccccc1
inactive: [1] | [10] | [4] | [8] | [9]
active: [6] 21.3 µM

COc1ccccc1N1CCN(CCCCNC(=O)c2ccc(-c3ccc(C(C)=O)cc3)cc2)CC1
active: [6] 1.69 µM
inactive: [1] | [4] | [5] | [8] | [9]

CN1CCCC(CC2c3ccccc3Sc3ccccc32)C1 (stereo not drawn)
inactive: [10] | [4] | [7]
active: [2] 23.9 µM | [3] 21.3 µM | [6] 23.9 µM

O=C(Nc1cccc2c(=O)cc(-c3nn[nH]n3)oc12)c1ccc(OCCCCc2ccccc2)cc1
inactive: [2] | [4] | [5] | [7] | [8]

Cc1cc(O)c(C)c(C)c1O
not listed: [2] | [6] | [7]
inactive: all other assays above

Cc1cc2c(OCC(CNC(C)(C)C)OC(=O)c3ccccc3)cccc2[nH]1 (stereo not drawn)
inactive: [1] | [4] | [5] | [7] | [8] | [9]

CC1(CN2CCC(n3c(=O)[nH]c4ccccc43)CC2)OCc2ccccc2-n2cccc21 (stereo not drawn)
inactive: [1] | [10] | [4] | [8] | [9]
active: [6] 19 µM

Cc1cc(O)ccc1O
inactive: [1] | [3] | [4] | [5] | [9]

C[C@@H](CN(C)C)CN1c2ccccc2Sc2ccccc21
active: [2] 13.4 µM | [3] 26.8 µM
inactive: [4] | [7] | [8]

O=C1c2ccccc2C(=O)N1CCc1noc(-c2ccc(CN3CCCCCC3)s2)n1
active: [10] 35.7 µM | [6] 35.7 µM | [7] 35.7 µM
inactive: [1] | [9]

Brc1cc2ccccc2c2ccccc12
inactive: [1] | [10] | [5] | [8] | [9]

C/C=C(/C(=C/C)c1ccc(O)cc1)c1ccc(O)cc1
active: [3] 16.9 µM
not listed: [1] | [6] | [9]
inactive: all other assays above

Nc1ccc(N=Nc2ccccc2)c(N)c1
active: [6] 42.7 µM
not listed: [1] | [5] | [7]
inactive: all other assays above

CC(C)COCC(CN(Cc1ccccc1)c1ccccc1)N1CCCC1 (stereo not drawn)
inactive: [10] | [9]
active: [2] 23.9 µM | [3] 21.3 µM | [4] 21.3 µM | [5] 21.3 µM | [7] 15.1 µM | [8] 23.9 µM

c1csc(SSc2cccs2)c1
inactive: [1] | [4] | [8] | [9]

C(=C\c1ccccc1)/c1ccccc1
inactive: [1] | [10] | [3] | [4] | [5] | [7]

CCCCC(CC)COP(=O)(O)O (stereo not drawn)
not listed: [2] | [6] | [8]
inactive: all other assays above

C[C@@H]1CN(CCCn2c3ccccc3c3ccccc32)C[C@H](C)N1
inactive: [10]
active: [2] 23.9 µM | [3] 23.9 µM | [5] 23.9 µM | [8] 21.3 µM

CC(C)(C)CC(=O)OCC(=O)[C@@]1(O)CC[C@H]2[C@@H]3CCC4=CC(=O)C=C[C@]4(C)[C@H]3[C@@H](O)C[C@@]21C
inactive: [10] | [4] | [5] | [8]
active: [1] 7.56 µM | [6] 21.3 µM | [9] 1.34 µM

OCCN1CCN(CCCN2c3ccccc3Sc3ccc(Cl)cc32)CC1
active: [2] 26.8 µM | [5] 23.9 µM | [6] 23.9 µM

CN(C(=O)CN(CCO)CC(=O)N(C)C(C)(C)Cc1ccccc1)C(C)(C)Cc1ccccc1
active: [3] 23.9 µM | [6] 19 µM
inactive: [1] | [10]
